The values that follow come from PubChem BioAssay.

Structures are written as SMILES.

A short description of the test: compound effects on lung adenocarcinoma cell viability – A549, calcein-AM fluorescence, 48 h, basal, profiling panel (AID 1162). Further: test concentration not given here. Particulars: higher = more signal.
Turning to `O=C1C[C@]2(c3ccc([N+](=O)[O-])cc3)C(=O)N(Cc3ccccc3)c3cc(CO)ccc3[C@H]2N1CC12CC3CC(CC(C3)C1)C2`, the z-score was 0.376. To `Cc1c(NC(=O)/C(C#N)=C/C=C/c2ccc(N(C)C)cc2)c(=O)n(-c2ccccc2)n1C` belongs 0.284. To `COCCOC(=O)N1C(=O)[C@@]2(c3ccccc31)[C@H](c1ccc(OCCO)cc1)N1[C@H](c3ccccc3)[C@H](c3ccccc3)OC(=O)[C@H]1[C@@H]2C(=O)Nc1nc2ccccc2s1` belongs -1.38.

As to `COCCCNC(=O)[C@@]1(Sc2ccc(C)cc2)CC(=O)N(Cc2cc(C(F)(F)F)cc(C(F)(F)F)c2)[C@@H]1c1ccc(CO)cc1`, the z-score was 0.285. With `CCCC[C@@H]1C[C@H]1[C@@H](NC(=O)c1ccccc1)c1ccc(Cl)cc1` the figure was -1.35.

Consider `CC(C)C(CO)N1C(=O)[C@]2(C)C3C(=O)OCCC/C=C\[C@H]3OC23C=CCN(c2ccc(Cl)cc2)C(=O)[C@@H]13` (stereo not given in full), for which the z-score was -0.0554. With `COC(=O)[C@@]1(Cc2ccc(OC)cc2)[C@H]2c3cc(C(=O)N4CCCC4)n(CCc4cc5ccccc5[nH]4)c3C[C@H]2CN1C(=O)c1ccccc1` the figure was -0.596; with `CCCC[C@@H]1C[C@H]1[C@@H](NC(=O)c1cccnc1)c1ccc(-c2ccccc2)cc1`, -1.42; with `[N-]=[N+]=Nc1ccccc1[C@@H]1OC(c2ccc(OCCCO)cc2)=N[C@]1(CCS(=O)(=O)c1ccccc1)C(=O)NCCN1CCOCC1`, 0.652. To `C[C@@H](OCc1ccccc1)C1NC(=O)[C@@]23C(=O)N[C@@H](Cc4ccccc4)C2[C@H](C)[C@@]2(C)O[C@H]2C3/C=C/C/C=C\CNC(=O)CNC1=O` (stereo not given in full) belongs 0.758.

In the case of `C=C(CCCC)/C(=C/C[C@@H](OC(=O)c1ccncc1)c1cccc(OCCO)c1)c1cnc2ccccc2c1`, the z-score was -0.021.

Regarding `CC(=O)n1cc(C(O)C2C=CC3C(=O)N(c4ccccc4)C(=O)C3N2Nc2ccccc2)c2ccccc21` (stereo not given), the z-score was -0.8. To `C=CCN1C(=O)[C@]2(CC=C)N=C(c3ccc(OCCCO)cc3)O[C@@H]2c2ccccc21` belongs -1.23. To `CCOC(=O)C[C@H]1[C@H](OC(=O)Cc2ccc3c(c2)OCO3)[C@@H](NC(=O)C2CCCCC2)c2cc(OCCCO)ccc2N1C(=O)c1ccc2ccccc2n1` belongs 0.177; to `O=C1O[C@@H](c2ccccc2)[C@@H](c2ccccc2)N2[C@@H](c3ccccc3OCCO)[C@]3(C(=O)Nc4ccc(C#CC5=CCCCC5)cc43)[C@@H](C(=O)NC[C@H](O)c3ccccc3)[C@H]12`, -1.37.

`O=C1OCC=C[C@H]2OC34C=CCN(Cn5nnc6ccccc65)C(=O)[C@H]3N(CCCCCCO)C(=O)[C@@H]4[C@@H]12` (stereo not given in full): the z-score is -0.4. To `COCCCNC(=O)[C@]1(Cc2ccccc2N=[N+]=[N-])N=C(c2ccc(OCCCO)cc2)O[C@@H]1c1ccccc1N=[N+]=[N-]` belongs -0.795. As for `CC(C)c1ccc(NN2C(C(O)c3ccco3)C=CC3C(=O)N(c4ccccc4)C(=O)C32)cc1` (stereo not given), the z-score was 0.983. As for `Cc1ccc(S[C@]2(C(=O)NCC(C)C)CC(=O)N(Cc3ccccc3Cl)[C@@H]2c2ccc(CO)cc2I)cc1`, the z-score was -0.0583. On to `C=CCC(OC(C)=O)[C@@H]1[C@@H](N(Cc2ccc(-c3ccccc3)cc2)C(=O)c2cccc3ccccc23)c2cc(OCCCO)ccc2N1C(=O)Cc1ccc2ccccc2c1` (stereo not given in full), for which the z-score is -0.0841. For the molecule `CC=CC(O)C1C=CC2C(=O)N(C)C(=O)C2N1Nc1ccc([N+](=O)[O-])cc1[N+](=O)[O-]` (stereo not given), the z-score was -0.481. Consider `CC(C)(C)OC(=O)CC[C@]1(C(=O)NCCN2CCOCC2)N=C(c2ccc(OCCCO)cc2)O[C@H]1c1ccccc1`, for which the z-score is 1.01. To `CCCCC(=C=CC[C@@H](O)c1ccc(OCCO)cc1)C[C@@H](O)COCc1ccccc1` belongs 2.64; to `COC(=O)[C@H](Cc1ccccc1)N1CC(/C=C/C2CC2)=C[C@@H]1[C@@H](O)Cc1ccccc1`, 0.56; to `COCCOC(=O)N1C(=O)[C@@]2(c3cc(C#CCC(C(=O)OC)C(=O)OC)ccc31)[C@H](c1ccc(OCCO)cc1)N1[C@H](c3ccccc3)[C@H](c3ccccc3)OC(=O)[C@H]1[C@@H]2C(=O)N1CCN(c2ncccn2)CC1`, -0.828. Turning to `CN(C)C(=O)[C@]1(CCC(=O)OC(C)(C)C)N=C(c2ccc(OCCCO)cc2)O[C@@H]1c1ccccc1`, the z-score was 1.13. With `COCCOC(=O)N1C(=O)[C@@]2(c3cc(C#CC4(O)CCCCCC4)ccc31)[C@H](C(N)=O)[C@H]1C(=O)O[C@H](c3ccccc3)[C@H](c3ccccc3)N1[C@@H]2c1ccccc1OCCO` the figure was -1.86; with `CC(CO)N1C(=O)[C@@H]2C3C(=O)OCCC/C=C\[C@H]3OC23C=CCN(Cn2nnc4ccccc42)C(=O)[C@@H]13` (stereo not given in full), 0.0034; with `COC(=O)[C@@]1(Cc2ccc(OC)cc2)[C@H]2c3cc(C(=O)N(C)C)n(CCc4c[nH]c5ccc(O)cc45)c3C[C@H]2CN1C(=O)c1ccccc1`, -1.66. With `O=c1cccc(-c2cccc(Cl)c2)o1`, the z-score is -1.09.

Consider `O=C1O[C@H](c2ccccc2)[C@H](c2ccccc2)N2[C@H]1[C@@H](C(=O)O)[C@]1(C(=O)Nc3ccccc31)[C@H]2c1ccc(O)cc1`, for which the z-score is 0.29. With `COCCOC(=O)N1C(=O)[C@@]2(c3ccccc31)[C@H](C(=O)N1CCN(c3ncccn3)CC1)[C@H]1C(=O)O[C@H](c3ccccc3)[C@H](c3ccccc3)N1[C@@H]2c1ccc(OCCO)cc1` the figure was 1.16.

For `CCOC(=O)C1=C[C@@H](c2ccccc2)N(S(=O)(=O)c2ccc(C)cc2)[C@H]1c1cccc(Cl)c1`, the z-score is -1.17. To `O=C1c2ccccc2[C@](Cc2ccccc2I)(C(=O)NCCN2CCOCC2)[C@H](c2ccc(CO)cc2)N1Cc1ccccc1` belongs -0.0426; to `O=C(O)[C@H]1C[C@H]2C(=O)N3CCC[C@H]3C(=O)N2[C@H]1c1cccc(OCCO)c1`, 1.67.
